The nature of assay [1]: compound effects on lung adenocarcinoma cell viability – A549, calcein-AM fluorescence, 48 h, basal, profiling panel (AID 1162). The note with it: higher = more signal.
Assay [2] can be described thus: compound effects on differentiated 3T3-L1 adipocyte viability – cell-based, 3T3-L1 adipocytes, calcein-AM fluorescence, 48 h, basal, profiling panel (AID 1163). The conditions noted are these: 3T3-L1 adipocytes viability, higher = more signal.
The nature of assay [3]: compound effects on hepatocellular carcinoma cell viability – HepG2, calcein-AM fluorescence, 48 h, basal, profiling panel (AID 1164). The conditions noted are these: higher = more signal.
Assay [4] is described as follows: compound effects on multiple myeloma cell viability – MM1S, calcein-AM fluorescence, 48 h, basal, profiling panel (AID 1165). The conditions noted are these: higher = more signal.
Assay [5] in a line: calcein-AM signal in unstimulated myeloma cells – cell-based, calcein-AM fluorescence, 48 h, PK04 Diversity Set, profiling panel (AID 1166).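 Further: cells grown under basal conditions without added stimulus.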 The note with it: RPMI8226 myeloma viability, higher = more signal.
Assay [6] in a line: JC-1 mitochondrial signal, unstimulated HepG2 cells – cell-based, JC-1 fluorescence, 24 h, 100 nL compound, profiling panel (AID 1167). The note with it: HepG2 mitochondrial potential, higher = more signal.
Assay [7] in a line: JC-1 mitochondrial signal, unstimulated adipocytes – cell-based, JC-1 fluorescence, 3T3-L1 adipocytes, 24 h, 100 nL compound, profiling panel (AID 1168). The note with it: JC-1 mitochondrial fluorescence, higher = more signal, called active from +8 up or from −8 down.
Assay [8] is described as follows: JC-1 mitochondrial signal, unstimulated myeloma cells – cell-based, JC-1 fluorescence, RPMI8226, 24 h, 100 nL compound, profiling panel (AID 1169). The note with it: JC-1 mitochondrial potential fluorescence, higher = more signal.
Assay [9] in a line: JC-1 mitochondrial signal, unstimulated MM1S myeloma – cell-based, JC-1 fluorescence, 24 h, 100 nL compound, profiling panel (AID 1170). The note with it: MM1S mitochondrial potential, higher = more signal.
Assay [10] can be described thus: resazurin metabolic signal in A549 cells – cell-based, resazurin fluorescence, 24 h, PK04 Diversity Set, profiling panel (AID 1171). The conditions noted are these: A549 viability, higher = more signal, called active from +8 up or from −8 down. (In general: Alamar Blue is a resazurin reagent that responds to reducing activity.)

The source made the active and inactive calls.
Further: test concentration not given here.

Regarding `CCCC=C(CCC)[C@@H](NS(=O)(=O)c1ccccc1)c1ccc(C(F)(F)F)cc1`, the z-score was -2.27 in assay [1]; -0.287 in assay [2]; -2.34 in assay [3]; -2.55 in [4]; -4.06 in assay [5]; -3.56 in assay [6]. In addition, the z-score is -0.634 (inactive) in assay [7], -0.981 in [8], -2.47 in assay [9] and -0.795 (inactive) in assay [10].
`COCC1=C([C@H](O)CCc2ccccc2)[C@H](CO)[C@@H]2C(=O)N(C)C(=O)[C@@H]2C1`: the z-score in [1] was 0.803; in assay [2] it was -0.473; in [3], 0.693; in [4] it was 0.347; in assay [5] it was -0.243; in [6], 0.618. The z-score in assay [7] was -0.368 (inactive); in assay [8] it was 0.442; in assay [9] it was 0.341; in [10], -0.515 (inactive).
On to `COCCCNC(=O)[C@@]1(Cc2ccccc2CN=[N+]=[N-])N=C(c2ccc(OCCCO)cc2)O[C@H]1c1ccccc1N=[N+]=[N-]`, for which the z-score in [1] was -0.121; in [2], -0.0406; in [3] it was 0.35; in assay [4] it was -1.34; in [5], -3.87; in assay [6], 1.36. For the same compound, the z-score in assay [7] was 1.98 (inactive); in assay [8] it was -1.06; in assay [9] it was -0.156; in assay [10], -1.47 (inactive).
`O=[N+]([O-])c1ccc(C[n+]2ccc(-c3ccc(CO)cc3)cc2)o1`: the z-score in [1] is 0.0994; in assay [2], 0.511; in [3], -1.19; in [4] it was 0.266; in [5], -1.19; in assay [6] it was -1.48. The z-score in [7] is -0.886 (inactive); in assay [8], 0.187; in assay [9], -0.425; in assay [10] it was -0.335 (inactive).
Consider `COC(=O)[C@@]1(Cc2ccc(F)cc2)[C@H]2c3cc(C(=O)N(C)C)n(Cc4ccc(C)c(F)c4F)c3C[C@H]2CN1C(=O)c1ccccc1`, for which the z-score in assay [1] is 0.674; in assay [2], -0.609; in assay [3], 1.03; in assay [4], -0.144; in [5], 0.299; in [6], 3.29. Besides, the z-score is 0.157 (inactive) in [7], 0.299 in assay [8], -0.605 in [9] and 0.0638 (inactive) in assay [10].
With `COc1ccc(C(=O)Nc2ccc(CN3C(=O)[C@@]4(O[C@@H](CC(=O)N5Cc6ccccc6C[C@H]5CO)[C@H]([Si](C)(C)c5ccc(OC)cc5)[C@H]4C)c4ccccc43)cc2)cc1`, the z-score is -0.0018 in assay [1]; 0.844 in [2]; -0.856 in assay [3]; -1.84 in assay [4]; -0.881 in [5]; 0.489 in assay [6]. For the same compound, the z-score was 0.749 (inactive) in assay [7], -0.957 in assay [8], -1.05 in [9] and 0.143 (inactive) in assay [10].
`CCCC=C(CCC)[C@@H](NC(=O)Cc1ccccc1)c1ccc(C(=O)OC)cc1`: the z-score in assay [1] is -0.988; in assay [2], -0.735; in assay [3], -0.512; in assay [4], -2.42; in assay [5] it was -0.513; in [6], -1.59. Moreover, the z-score is -1.7 (inactive) in assay [7], -0.566 in assay [8], -2.09 in assay [9] and -0.712 (inactive) in assay [10].
Consider `COc1ccc([Si](C)(C)[C@@H]2[C@@H](CCO)O[C@]3(C(=O)N(Cc4ccccc4)c4ccc(N5C(=O)COc6ccccc65)cc43)[C@H]2C)cc1`, for which the z-score in assay [1] was -1.4; in assay [2], 0.155; in [3], -1.08; in assay [4] it was -2.24; in assay [5] it was -0.0589; in [6], 0.102. The z-score in assay [7] was 0.222 (inactive); in assay [8] it was -0.741; in [9] it was -0.857; in [10] it was -0.177 (inactive).
As for `C[C@@H]1ON(c2ccccc2)[C@H](c2ccccc2)[C@H]1C(=O)N1C(=O)OC[C@H]1Cc1ccccc1`, the z-score is -0.245 in [1]; 0.701 in assay [2]; -0.0596 in [3]; -1.4 in [4]; -0.0681 in assay [5]; 1.38 in [6]. The z-score in assay [7] was 0.00493 (inactive); in assay [8], -0.137; in assay [9], -0.645; in [10] it was 1.38 (inactive).
As for `CN1C(=O)C2C=CC(C(O)C3CCCCC3)N(N(c3ccccc3)c3ccccc3)C2C1=O` (stereo not given), the z-score in assay [1] was -0.42; in [2], -0.88; in assay [3], 0.149; in [4], 0.241; in [5], -0.758; in assay [6], -0.954. For the same compound, the z-score in assay [7] is -1.2 (inactive); in assay [8], -0.361; in [9], -0.365; in assay [10], -0.361 (inactive).
As to `CCCCC=C[C@@H](NC(=O)CCc1ccccc1)c1ccccc1`, the z-score in [1] is -2.48; in [2], -0.346; in [3] it was -3.43; in assay [4], -3.31; in [5], -4.71; in assay [6] it was -3.88. Besides, the z-score in [7] is -0.775 (inactive); in assay [8] it was -0.85; in assay [9] it was -1.74; in [10] it was -1.3 (inactive).
With `[N-]=[N+]=NCc1ccccc1C[C@]1(C(=O)NCCN2CCOCC2)N=C(c2ccc(OCCCO)cc2)O[C@H]1c1ccccc1`, the z-score in assay [1] is 0.112; in [2], 0.117; in assay [3], -0.493; in assay [4], -0.338; in [5], -1.06; in assay [6], 0.871. Further, the z-score was 0.469 (inactive) in assay [7], -0.636 in [8], -0.54 in assay [9] and 1.29 (inactive) in assay [10].
With `COCCCNC(=O)[C@@]1(Cc2ccccc2)COC(c2ccc(OCCCO)cc2)=N1`, the z-score in assay [1] is 0.654; in assay [2], -0.598; in assay [3], 1.02; in assay [4] it was -0.35; in [5], -1.04; in assay [6] it was -1.11. Also, the z-score in [7] is 0.154 (inactive); in assay [8] it was -0.367; in [9], -0.693; in [10], 0.244 (inactive).
Consider `C=C[C@H](C)[C@H](OC(=O)Nc1ccc(SC)cc1)c1ccc(O)c2ccccc12`, for which the z-score was -0.561 in assay [1]; -0.557 in [2]; -1.51 in assay [3]; -2.74 in assay [4]; -3.78 in assay [5]; -3.16 in [6]. The z-score in [7] was -0.818 (inactive); in assay [8], -0.939; in assay [9], -1.51; in assay [10], -1.12 (inactive).
In the case of `CCCN1C(=O)[C@@]2(Cc3ccccc3)N=C(c3ccc(OCCCO)cc3)O[C@H]2c2ccccc21`, the z-score is -1.54 in [1]; 0.778 in assay [2]; -1.7 in [3]; -2.34 in assay [4]; -4.32 in assay [5]; -0.214 in [6]. Besides, the z-score in assay [7] was 1.18 (inactive); in [8], -1.27; in [9], -0.647; in assay [10], -0.232 (inactive).
